We go through 107 compounds from ChEMBL document CHEMBL4513216, “Probing the Open Global Health Chemical Diversity Library for Multistage-Active Starting Points for Next-Generation Antimalarials” (ACS Infect Dis, 2020).

Screen size: about 69,000 compounds; about 8,600 (12%) showed an effect of 50% or more. What follows is part of a selection rich in strong results, with near analogues and random picks from the rest.

The test system of the experiment is Plasmodium berghei. As to the kind of experiment: Screen against P. berghei liver stage (PbLuc), transformed with Luciferase, at 10uM. Type of experiment: functional, HepG2. The settings on record: tested at 10 uM.
Regarding `Cn1cnnc1C1CCCN(C(=O)c2cc(C3CC3)on2)C1` (configuration not stated), the INHIBITION was 5.15%.
In the case of `CCC(C)NC(=O)c1cc(S(=O)(=O)N2CCCC2)c(C)s1` (configuration not stated) it was 28.3%; in that of `COCCN(Cc1ccoc1)C(=O)c1ccccc1OC`, 28.4%; in that of `CCc1cc(NCc2cc(CC(C)C)on2)n2nccc2n1`, 26.8%.
The figure for `c1ccc(-c2nc3c(c(NCCn4cccc4)n2)CCNCC3)nc1` is 66.5%; for `Cc1csc(NC(=O)CN(C)CCOc2cccc(F)c2)n1` it is 1.05%; for `CC(C)(C)C(=O)NCCCn1cncn1` it is -21.9%.
In the case of `O=C(c1cccnc1N1CCCC1)N1CCOC(c2ccccc2)C1` (configuration not stated) it was -30.2%; in that of `O=C(N[C@@H]1CC[C@@H](N2CCOCC2)[C@@H]1O)c1cnn2cccnc12`, 38.8%; in that of `CSCC[C@@H](CO)Nc1ccc(-c2nc(-c3ccccc3C)no2)cn1`, 36.5%.
On to `CC1CN(C(=O)Nc2cc(C(F)(F)F)c[nH]c2=O)CCO1` (configuration not stated), for which the INHIBITION stood at -4.12%.
Consider `COCc1cc(N2CCN(Cc3ccncc3)CC2)n2nccc2n1`, for which the INHIBITION worked out at 48.5%.
For the compound `Cc1nc[nH]c1CN1C[C@@H]2OCCN(c3ncccn3)[C@@H]2C1`, the INHIBITION is reported as 42.7%.
With `Cc1nc(CN2CCC23CCN(Cc2ccoc2)CC3)cs1`, the INHIBITION came out at 26.7%.
The figure for `O=C1COc2cc(C(=O)NS(=O)(=O)c3cc(Cl)ccc3Cl)ccc2N1` is 37.4%.
For the compound `O=C(NCc1nncn1-c1ccccc1)C1CCCC1`, the INHIBITION was determined as 11.9%.
The figure for `Cc1occc1C(=O)N1C[C@H]2CCCC(OCc3cccnc3)[C@H]2C1` (some centres not stated) is 30.3%.
In the case of `Cc1nccn1-c1ccc(=O)n(CCNC(=O)c2ccncc2)n1` it was 10.5%; in that of `O=C1NC(c2cccnc2)=NC12CCN(CCCc1ccccc1)CC2`, 58.7%.
As to `Cc1cnn(CC(C)NCc2nc(-c3ccco3)no2)c1` (configuration not stated), the INHIBITION was determined as 53.5%.
Consider `c1cc(CN2C[C@H](OCC3CCOCC3)[C@H]3COC[C@H]32)cs1`, for which the INHIBITION is 9.65%.
The figure for `Cc1cc(C)nc(Nc2cc(C)nc(C3CCN(C(C)C)C3)n2)n1` (configuration not stated) is 11.685%.
In the case of `COc1ccc(C2=CCN(C(=O)CN(C)CC(N)=O)CC2)cc1` it was 10.8%.
Take `Cc1cc(C)n(-c2cncc(NCCNC(=O)C3CCCC3)n2)n1`: the INHIBITION was 45.2%.
The figure for `COC1CCCN(C(=O)NCC(C)(C)SC)C1` (configuration not stated) is 32%.
As to `Cn1cnnc1C1CCCN(C(=O)c2cc(Cl)c(Cl)n2C)C1` (configuration not stated), the INHIBITION is listed as -10.1%.
In the case of `CC(C)[C@H]1COC(=O)N1CC(=O)N(C)CCCn1cccn1` it was 42.1%; in that of `CN1CCC(C)(CN(C)C(=O)c2ccc(CCC(C)(C)O)cc2)C1` (configuration not stated), 1.71%; in that of `Cc1ccc(C(=O)N2C[C@H](OCC3CCOCC3)[C@H]3OCCC[C@H]32)o1`, -33.9%.
In the case of `O=S(=O)(C1CC1)N1CCc2onc(COc3ccccn3)c2C1` it was 61.5%; in that of `O=C1CCC2(CCCO2)CCN1Cc1noc(C2CCCC2)n1` (configuration not stated), 26.7%.
The figure for `O=S(=O)(NCC1CCN(c2cnccn2)CC1)c1cccs1` is 25.1%; for `CCOc1ccccc1-n1c(CNC)n[nH]c1=O` it is -63.8%.
`COCCNC(=O)c1cc2c(nc1O)CC(c1cccs1)CC2=O` (configuration not stated): the INHIBITION is 55.2%.
On to `O=c1cc2c(nn1CN1CCN(c3ccccc3)CC1)CCCC2`, for which the INHIBITION was found to be 38.9%.
In the case of `O=C(O)CC1COCCN1CCCc1ccccc1` (configuration not stated) it was 56.2%; in that of `Cc1ccc(NC2CCCN(CCc3ccccc3)C2)nn1` (configuration not stated), -28%.
The figure for `CCN(Cc1c(C)nn(CC)c1C)S(=O)(=O)c1cnn(C)c1` is 11.8%; for `COCC(=O)N1CCCC1c1cccc(Nc2ncc(C)s2)n1` (configuration not stated) it is 42.4%; for `CCC(C)Oc1ccc(CNCCNC(C)=O)cc1Cl` (configuration not stated) it is 60.2%.
For the compound `Cc1cc(C(F)(F)F)c2c(C3CCCN(C(=O)C4CC4)C3)noc2n1` (configuration not stated), the INHIBITION came to 26.8%.
Turning to `CN(Cc1ccccc1)CC(O)Cn1cnc2ccccc2c1=O` (configuration not stated), the INHIBITION is recorded as 2.26%.
The figure for `O=C(CN1CCOC(c2ccc(Cl)c(Cl)c2)C1)NCc1ccco1` (configuration not stated) is 21.5%; for `CN1CCCC2(CC1)CCN(C(=O)CCc1ccccc1F)CC2` it is 80%; for `COCC1CN(Cc2ccccn2)Cc2cn(C)nc21` (configuration not stated) it is 45.1%.
In the case of `COCCNC(=O)C1CCCN(c2ccc3nncn3n2)C1` (configuration not stated) it was -21.9%; in that of `Cn1ncc(NCc2cccc(F)c2)c(Cl)c1=O`, -5.25%.
Consider `Cn1cnnc1C1CCN(C(=O)c2cc(-c3ccccc3)on2)CC1`, for which the INHIBITION is recorded as 51%.
Regarding `Cc1cc(NC(=O)NCC(O)c2ccc(F)c(F)c2)n(C)n1` (configuration not stated), the INHIBITION is listed as 21.8%.
The figure for `Fc1ccccc1CN(CCCn1ccnc1)CC1CCOC1` (configuration not stated) is 1.62%; for `Cc1ccc(C2CCCN(C(=O)c3cnn(C)c3)C2)nc1` (configuration not stated) it is 3.91%.
The figure for `CC(NCc1cnc(N2CCOCC2)s1)c1ccc(Cl)s1` (configuration not stated) is -19.1%; for `CC1(C)Cc2ccc(C(=O)NC3CCOCC3)c(O)c2O1` it is -42.8%; for `Cc1cnn(CCNCc2cc(C)no2)c1` it is 38.8%.
The figure for `CCc1nc(C2CCCN(C(=O)c3ccc(OC)cc3)C2)no1` (configuration not stated) is -31.8%.
With `CC1CN(C(=O)Nc2ccc(Cl)c(C(=O)NC3CC3)c2)CC(C)(C)O1` (configuration not stated), the INHIBITION came to 31.9%.
The figure for `O=c1c2c[nH]c(N3CCOCC3)nc-2cn1-c1ccc2c(c1)OCO2` is -21.5%; for `Cc1c(CN2CCC(C(=O)O)(n3ccnc3)CC2)oc2ccccc12` it is 15.1%; for `CC(NC(=O)CCCN(C)C)c1cn(-c2ccccc2)nn1` (configuration not stated) it is 21.8%.
As for `CCC1=N[C@@]2(CC[C@@H]3CN(C(=O)NCC4CCCCC4)C[C@@H]32)C(=O)N1`, the INHIBITION came to 47.4%.
For `CC(C)CCN1CCN(CC(=O)Nc2ccc3nsnc3c2)CC1`, the INHIBITION is 58.3%.
In the case of `CC(C)(O)CN1CCN(C(=O)c2cccn2Cc2cccnc2)CC1` it was 34.6%; in that of `CCCOc1ccc(C(=O)Oc2cc(=O)n3cccc(C)c3n2)cc1`, 0.207%.
The figure for `CN(C)C[C@H]1OC[C@@H]2CCN(C(=O)c3cccn3C)C[C@@H]21` is 4.2%; for `CN(C)C(=O)N1CCC(C(=O)N2CCOC(CC3CCCCC3)C2)CC1` (configuration not stated) it is 22.2%.
The figure for `Cc1cncc(C(=O)N2CCO[C@H]3[C@H](Oc4ccccn4)CC[C@@H]32)c1` is 72.9%; for `Cn1cc(C2CCCN2C(=O)c2cnc(-c3ccco3)s2)cn1` (configuration not stated) it is 23.6%.
Regarding `O=C1CCC2(CCC(NCc3ccsc3)CC2)N1Cc1ccccc1` (configuration not stated), the INHIBITION came to 29.7%.
For `CNC(=O)[C@@H](c1ccccc1)N1CCC[C@H]1C(=O)NCc1cccnc1`, the INHIBITION turned out to be -1.12%.
The figure for `CC(=O)N1CCCC(c2ccc(Nc3nc(C)cc(C)n3)cn2)C1` (configuration not stated) is 33.5%; for `O=C(c1c[nH]c(=O)cn1)N1C[C@H]2CC[C@@H](C1)N(Cc1ccccc1)C2` it is 17.2%.
In the case of `N#Cc1ccnc(N2CCC(NCCN3CCOCC3)CC2)c1` it was 66.5%; in that of `Cc1cc(C(=O)N2CCCN(Cc3cnn(C(C)C)c3)CC2)no1`, 39.3%.
The figure for `CC(C)(C)c1cc(=O)[nH]c(-c2ccccc2CN2CCCCCC2)n1` is -7.65%; for `CCn1c(C)nnc1SCCNc1cc(COC)ncn1` it is 8.51%.
For `O=C([C@@H]1COC[C@H]2CN(C3CCCC3)C[C@H]21)N1CCCCO1`, the INHIBITION is on record as 40.5%.
In the case of `O=C1CC[C@H]2CN(C3CCOCC3)CC[C@H]2N1CCC1=CCCCC1` it was 58.5%; in that of `CN(C)C(=O)COC1COC2(CCN(S(C)(=O)=O)CC2)C1` (configuration not stated), 37%; in that of `O=C(NCCn1cccc1)C1CCC(=O)N(C2CCCC2)C1` (configuration not stated), 41.2%.
In the case of `COc1ccc(C2=CN=C(C(F)(F)F)CC2N)cc1` (configuration not stated) it was -0.371%.
As for `CN1CCOC(C(=O)Nc2nnc(Cc3ccc(F)cc3)[nH]2)C1` (configuration not stated), the INHIBITION was determined as -2.71%.
In the case of `COCCCN(CCOC)Cc1nc2c(cnn2C)c(=O)[nH]1` it was 25.1%; in that of `O=C1CC2(CCCNC2)C(=O)N1Cc1cccc(Cl)c1` (configuration not stated), -4.82%.
In the case of `CO[C@@H]1CCN(c2ncc(F)cn2)[C@@H]2CN(Cc3cccnc3)C[C@@H]21` it was 31.4%; in that of `O=C(NCC1(Sc2ccccc2)CC1)c1c[nH]nn1`, 20.8%; in that of `COc1ccnc(N2CCN(C(=O)COCC(F)(F)F)CC2)n1`, -2.725%.
`O=S(=O)(C1CC1)N1CCO[C@H]2[C@H](OCCN3CCCC3)CC[C@@H]21`: the INHIBITION is given as -9.67%.
Take `Cc1n[nH]c(C2CN(CCc3cccs3)CCO2)n1` (configuration not stated): the INHIBITION worked out at 35.3%.
The figure for `Cc1cccc(NS(=O)(=O)c2cc3c(c(C(=O)O)c2)OCCO3)c1` is 7.27%; for `Cc1cnn(CC2CN(Cc3nc(-c4ccccn4)no3)CCO2)c1` (configuration not stated) it is 21.6%; for `c1coc(CN2CCc3ncnc(C4CCOC4)c3CC2)c1` (configuration not stated) it is 79.6%.
The figure for `c1ccc2sc(CN3CCOC(Cn4cncn4)C3)nc2c1` (configuration not stated) is 85.9%.
The figure for `CCOc1ccccc1C(=O)NCCC(O)c1ccoc1` (configuration not stated) is 85.5%; for `CO[C@H]1CCN(c2ncc(F)cn2)[C@@H]2CN(Cc3ccco3)C[C@H]12` it is 49.1%.
On to `Cc1cc(Cl)cc(C)c1CNC1CCN(CC(=O)N(C)C)CC1`, for which the INHIBITION was determined as 56.1%.
In the case of `Cc1noc([C@H]2C[C@H]3OCC[C@H]3N(Cc3ccc(F)cc3)C2)n1` it was 35.7%.
The figure for `COCCNC(=O)Cn1cc(NC(=O)c2cc(Cl)c(Cl)n2C)cn1` is 12.9%; for `Cc1cc(CCC(=O)NCc2ncc[nH]2)ccc1Br` it is 54.8%.
The figure for `CCc1nnc2ccc(N3CCN(S(=O)(=O)c4ccc(Cl)s4)CC3)nn12` is 32.3%; for `CC(C)(O)C1CCCN(C(=O)Nc2nc(-c3ccccc3)ns2)C1` (configuration not stated) it is -62.8%.
With `COc1ccccc1OC1CCN(C(=O)c2cnc(C)s2)CC1`, the INHIBITION was determined as 12.7%.
In the case of `Cc1cc(C(=O)NCc2ccc(F)cc2)nc(C2CCCN2C)n1` (configuration not stated), the INHIBITION is -3.31%.
In the case of `Nc1nccc(N2C[C@@H](CN3CCCCC3)[C@@H](CO)C2)n1` it was -2.39%; in that of `Cc1cccc(CN2CCn3cc(Cn4cccn4)nc3C2)n1`, -46.9%; in that of `CN1CCN(S(=O)(=O)c2cccc(F)c2)c2ccccc21`, 46.6%.
On to `CN(C)CCCN(C)c1nccc(N2CCN[C@H]3CS(=O)(=O)C[C@H]32)n1`, for which the INHIBITION was found to be 59.3%.
In the case of `CNC(=O)c1ccc(-c2ccc(CNC(=O)COC)cc2)nc1C` it was 10.9%.
